# From PubChem BioAssay
# Results filed as inconclusive are left out. Activity calls are given as the source filed them. Unless noted, cut-off not given; nearly all actives show AC50 up to about 26 µM.
# Columns and labels:
# [1] = growth inhibition of DIPG glioma cells, dose response, cell-based, JHH-DIPG-1, MIPE4.0, CellTiter-Glo, qHTS (AID 1347062; cut-off not given, nearly all actives have AC50 up to about 27 µM;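 further: cells exposed to compound for two days before readout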); details: JHH-DIPG-1 viability, CellTiter-Glo ATP luminescence
# [2] = growth inhibition of DIPG glioma cells, dose response, cell-based, SU-DIPG-IV, MIPE4.0, CellTiter-Glo, qHTS (AID 1347063; cut-off not given, nearly all actives have AC50 up to about 30 µM;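 further: compound exposure lasted 48 hours before the viability readout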); details: SU-DIPG-IV viability, CellTiter-Glo ATP luminescence
# [3] = growth inhibition of DIPG glioma cells, dose response, cell-based, SU-DIPG-XIII, MIPE5.0, CellTiter-Glo, qHTS (AID 1347064; cut-off not given, nearly all actives have AC50 up to about 23 µM;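 further: cells exposed to compound for 48 hours before the viability read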); details: SU-DIPG-XIII viability, CellTiter-Glo ATP luminescence
# [4] = viability loss in pontine glioma line – cell-based, SU-DIPG-XXV, MIPE5.0, CellTiter-Glo, qHTS, dose response (AID 1347065); details: CellTiter-Glo ATP luminescence;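 further: cells exposed to compound for 48 hours before ATP readout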
# [5] = JHH-DIPG-1 glioma cell viability, MIPE5.0 library, CellTiter-Glo luminescence, qHTS (AID 1347067); details: JHH-DIPG-1 glioma viability, CellTiter-Glo ATP luminescence;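 further: cells exposed to compound for 48 hours before readout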
# [6] = SU-DIPG-XXV glioma cell viability, MIPE5.0 library, qHTS (AID 1347068; cut-off not given, nearly all actives have IC50 up to about 30 µM;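 on IC50: cells exposed to compound for 48 hours before viability readout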)
# [7] = LFS_MB_P medulloblastoma growth inhibition, cell-based, chromothripsis tumors, cisplatin or BGB combos (AID 1671449; in the data active means inhibition above about 80%;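 further: cells exposed for 96 hours; 0% = vehicle DMSO and 100% = killing by high DMSO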); details: LFS_MB_P medulloblastoma cells
# [8] = HDN33 neuroblastoma growth inhibition, cell-based, chromothripsis tumors, cisplatin or BGB combos (AID 1671450; in the data active means inhibition above about 80%;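 further: cells exposed to compound for four days; 0% = vehicle DMSO and 100% = cell killing by high DMSO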); details: HDN33 neuroblastoma cells, stronger effect = higher value
# [9] = ICB984 medulloblastoma cell growth inhibition, synergistic combos for chromothripsis tumors, cisplatin or BGB combos (AID 1671451; call rule not given here;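 further: cells exposed for 96 hours before readout; 0% = vehicle DMSO and 100% = killing by high DMSO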); details: ICB984 medulloblastoma cells, drug combinations, stronger effect = higher value
# [10] = HTB85 osteosarcoma cell growth inhibition, synergistic combos for chromothripsis tumors, BGB or cisplatin IC20 combos (AID 1671453; in the data active means inhibition above about 80%;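 further: cells exposed for 96 hours before readout; 0% = vehicle DMSO and 100% = high DMSO killing control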); details: HTB85 osteosarcoma cells, drug combinations, stronger effect = higher value
# [11] = MDA-MB-436 breast carcinoma cell growth inhibition, synergistic combos for chromothripsis tumors, BGB or cisplatin combos (AID 1671458; call rule not given here;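 further: cells exposed for 96 hours; 0% = vehicle DMSO and 100% = killing by high DMSO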); details: MDA-MB-436 breast carcinoma growth inhibition, drug combinations, stronger effect = higher value
# [12] = growth inhibition of BT084 medulloblastoma cells, cell-based, ICGC_MB145, cisplatin and BGB IC40 combos (AID 1671461; in the data active means inhibition above about 80%;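 further: cells exposed to drugs for 96 hours; 0% = vehicle DMSO and 100% = high DMSO full killing control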); details: drug combinations, stronger effect = higher value
# [13] = growth inhibition of RCMB18 medulloblastoma cells, cell-based, cisplatin and BGB IC40 combos (AID 1671462; in the data active means inhibition above about 80%;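 further: cells exposed to compound for four days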); details: stronger effect = higher value
# [14] = growth inhibition of CRL1545 osteosarcoma cells, cell-based, cisplatin and BGB IC20 combos (AID 1671464; in the data active means inhibition above about 80%;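 further: cells exposed to compound for 96 hours before readout; 0% = vehicle DMSO and 100% = high DMSO killing control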); details: stronger effect = higher value
# [15] = growth inhibition of DIPG glioma cells, dose response, cell-based, SU-DIPG-XIII, MIPE4.0, CellTiter-Glo, qHTS (AID 1347061; cut-off not given, nearly all actives have AC50 up to about 37 µM;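 further: cells exposed to compound for 48 hours before readout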); details: SU-DIPG-XIII viability, CellTiter-Glo ATP luminescence
# [16] = SU-DIPG-VI glioma cell viability, MIPE4.0 library, CellTiter-Glo luminescence, qHTS (AID 1347066; cut-off not given, nearly all actives have AC50 up to about 30 µM;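 further: cells exposed to compound for 48 hours before readout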); details: CellTiter-Glo ATP luminescence
# [17] = measured here: with BGB IC20 combination, at 0.5 µM
# [18] = measured here: with cisplatin IC20 combination, at 0.5 µM
structure (smiles),measurement,setting,value
Cc1cc(Nc2cc(NC(=O)c3c(Cl)cccc3Cl)ccn2)nc(N)n1,AC50,[1],18.7 µM (active)
same,AC50,[2],18.7 µM (active)
same,AC50,[3],8.33 µM (active)
same,AC50,[4],9.34 µM (active)
same,AC50,[5],9.34 µM (active)
same,IC50,[6],18.6 µM (active)
CO[C@H]1/C=C/O[C@@]2(C)Oc3c(C)c(O)c4c(O)c(c(/C=N\N5CCN(C6CCCC6)CC5)c(O)c4c3C2=O)NC(=O)/C(C)=C\C=C\[C@H](C)[C@H](O)[C@@H](C)[C@@H](O)[C@@H](C)[C@H](OC(C)=O)[C@@H]1C,AC50,[1],0.105 µM (active)
same,AC50,[2],0.0935 µM (active)
same,AC50,[3],23.5 µM (active)
same,AC50,[4],26.3 µM (active)
same,IC50,[6],20.9 µM (active)
same,inhibition,"[7]; at 0.5 µM, stronger effect = higher value",5.09% (inactive)
same,inhibition,"[7]; measured here: combination with BGB IC20, at 0.005 µM",-7.42%
same,inhibition,"[7]; measured here: combination with BGB IC40, at 0.005 µM",-15%
same,inhibition,"[7]; measured here: combination with BGB IC40, at 0.05 µM",-18.2%
same,inhibition,"[7]; measured here: combination with cisplatin, at 0.5 µM, stronger effect = higher value",-6.85%
same,inhibition,"[7]; measured here: combination with cisplatin, at 5 µM, stronger effect = higher value",15%
same,inhibition,"[8]; BGB combo, at 5 µM",85.6%
same,inhibition,[8]; at 0.5 µM,-11.9% (inactive)
same,inhibition,"[8]; cisplatin combo, at 5 µM",6.46%
same,inhibition,[8]; [17],-21.1%
same,inhibition,[8]; [18],-18.8%
same,inhibition,"[8]; single agent, at 5 µM",-3.56%
same,inhibition,"[9]; BGB IC20 combo, at 0.005 µM",-21.8%
same,inhibition,"[9]; BGB IC40 combo, at 0.005 µM",-25.4%
same,inhibition,"[9]; BGB IC40 combo, at 0.05 µM",-16.4%
same,inhibition,[9]; at 0.5 µM,-17.3% (inactive)
same,inhibition,"[9]; cisplatin combo, at 0.05 µM",-19.6%
same,inhibition,"[9]; cisplatin combo, at 0.5 µM",-17.5%
same,inhibition,"[9]; cisplatin combo, at 5 µM",-18.6%
same,inhibition,"[9]; measured here: 5 uM single agent, at 5 µM",-17.8%
same,inhibition,[10]; at 0.5 µM,16% (inactive)
same,inhibition,"[10]; measured here: with BGB IC20, at 0.5 µM",12.6%
same,inhibition,"[10]; measured here: with BGB IC20, at 5 µM",76.7%
same,inhibition,"[10]; measured here: with cisplatin IC20, at 0.5 µM",35.8%
same,inhibition,"[10]; measured here: with cisplatin IC20, at 5 µM",10.4%
same,inhibition,"[10]; single agent, at 5 µM",35.1%
same,inhibition,[11]; at 0.5 µM,-19% (inactive)
same,inhibition,"[11]; measured here: BGB combination, at 0.5 µM",-15.7%
same,inhibition,"[11]; measured here: BGB combination, at 5 µM",-5.36%
same,inhibition,"[11]; measured here: cisplatin combination, at 0.5 µM",-40.9%
same,inhibition,"[11]; measured here: cisplatin combination, at 5 µM",-22%
same,inhibition,[12]; at 0.5 µM,-28.3% (inactive)
same,inhibition,"[12]; cisplatin combination, at 0.5 µM",-31.9%
same,inhibition,"[12]; cisplatin combination, at 5 µM",-20.9%
same,inhibition,"[12]; measured here: BGB IC40 combination 0.05 uM, at 0.05 µM",-25.7%
same,inhibition,"[12]; single agent, at 5 µM",-12.9%
same,inhibition,[13]; at 0.5 µM,-14.8% (inactive)
same,inhibition,"[13]; cisplatin combo, at 5 µM",15%
same,inhibition,"[13]; measured here: BGB IC40 combination, at 0.05 µM",-18.7%
same,inhibition,"[13]; measured here: combination with cisplatin, at 0.5 µM",-14.5%
same,inhibition,"[13]; single agent, at 5 µM",27.7%
same,inhibition,[14]; at 0.5 µM,4.23% (inactive)
same,inhibition,[14]; [17],23.5%
same,inhibition,[14]; [18],-7.81%
same,inhibition,"[14]; single agent, at 0.05 µM",8.47%
same,inhibition,"[14]; single agent, at 5 µM",73.2%
Cc1cn2c(-c3cn[nH]c3)cnc2c(Nc2ccc(C(=O)N3CCNCC3)cc2F)n1,AC50,[15],23.5 µM (active)
same,AC50,[16],18.7 µM (active)
CNC(=O)[C@H](Cc1ccccc1)NC(=O)[C@H](CC(C)C)[C@H](CSc1cccs1)C(=O)NO,outcome,[15],inactive
same,outcome,[16],inactive
same,outcome,[5],inactive
same,outcome,[6],inactive
c1cc(N[C@@H]2CCNC2)nc(-c2cnc3ccc(-c4cn[nH]c4)cn23)c1,AC50,[1],11.8 µM (active)
same,AC50,[2],14.8 µM (active)
same,AC50,[3],14.8 µM (active)
same,AC50,[4],16.6 µM (active)
same,AC50,[16],18.7 µM (active)
same,AC50,[5],16.6 µM (active)
same,IC50,[6],11.8 µM (active)
